This is a sample that favours compounds with a hit; in the whole collection about 0.62% have one here.
ASM inhibitor – blocks human secretory acid sphingomyelinase. P17405. placental ASM, HMU-PC fluorogenic substrate, 60 min. AID 504937. Potency, µM (series often up to 57.5 µM), hits mostly inhibitors. 340,000 compounds, 0.006% hits
Target sequence (P17405 47-631 limits assumed): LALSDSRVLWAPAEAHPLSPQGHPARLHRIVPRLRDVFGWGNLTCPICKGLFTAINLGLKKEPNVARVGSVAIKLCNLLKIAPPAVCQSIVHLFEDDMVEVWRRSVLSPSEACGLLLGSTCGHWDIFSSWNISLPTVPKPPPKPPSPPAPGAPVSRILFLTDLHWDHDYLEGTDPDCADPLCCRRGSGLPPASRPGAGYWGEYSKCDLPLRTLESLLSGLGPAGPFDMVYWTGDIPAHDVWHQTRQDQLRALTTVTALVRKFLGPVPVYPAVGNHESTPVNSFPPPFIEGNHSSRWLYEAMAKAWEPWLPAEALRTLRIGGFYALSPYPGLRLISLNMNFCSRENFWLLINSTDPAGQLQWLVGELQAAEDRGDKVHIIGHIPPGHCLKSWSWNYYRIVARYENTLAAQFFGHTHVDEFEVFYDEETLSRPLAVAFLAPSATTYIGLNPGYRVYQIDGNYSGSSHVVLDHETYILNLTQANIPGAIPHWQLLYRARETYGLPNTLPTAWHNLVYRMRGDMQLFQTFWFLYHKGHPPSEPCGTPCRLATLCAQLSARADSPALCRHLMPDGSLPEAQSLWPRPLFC
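Steps: dispense placental human ASM, pin compound, wait 10 min at room temperature, add HMU-PC0 substrate at 9 uM final, incubate 60 min at 37 °C, add stop solution raising pH to 10, read fluorescence.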
gsp agonist – activates gsp, the McCune-Albright syndrome mutation | AID 624287 | 340,000 compounds, 0.13% hits | Potency, µM (highest dose often 76.9 µM), usual class: activators | gsp mutant cells, cAMP HTRF, 30 min; active = well fitted activation curve with a large enough effect; inconclusive = small, poorly fitted or top-dose-only effect, or another doubt; inactive = no such curve, though single readings can be large or run the other way; cell line not stated here;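 also: phosphodiesterase inhibitor Ro 20-1724 added with compounds to block cAMP breakdown; nearly all actives have a fitted effect of over 60% in size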
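Cells stably selected in G418 were plated at 2000/well, grown 16-24 hr, then given compounds in DMSO with the PDE inhibitor […] (300 uM solution added) for 30 min at 37C; cAMP was read by HTRF.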
gsp antag – antagonizes gsp, the McCune-Albright syndrome mutation | AID 624288 | Potency, µM (doses to about 76.9 µM), usual class: inhibitors | gsp-mutant cells, cAMP HTRF, 30 min | 340,000 compounds, 0.4% hits; calls by dose curve; cell line not stated here;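 also: intracellular cAMP measured with PDE inhibitor Ro 20-1724 present during compound exposure; nearly all actives have a fitted effect of over 65% in size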
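HTRF cAMP measurement after 30 min RT detection following 30 min, 37C compound treatment alongside […] (added as 300 uM solution) in G418-selected cells seeded at 2000/well and grown 16–24 h.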
MBNL1 CUG block – inhibitors of human MBNL1 binding to CUG repeat RNA; Q9NR56; AID 2675; 280,000 compounds, 0.036% hits; Potency, µM (top dose mostly 57.5 µM), most hits filed as inhibitors; TR-FRET MBNL1-His/biotin-(CUG)12 binding, 665/545 ratio; active = well fitted inhibition curve with a large enough effect in the signal ratio, with a control signal flat, not every such curve was filed as active; inconclusive = small, poorly fitted or top-dose-only effect, or effect the other way, or a change in a side signal; inactive = no such curve, though single readings can be large or run the other way; the % refers to the signal ratio
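TR-FRET readout: Ex 340 nm, 665/545 nm emission ratio, normalized to buffer-only (basal) and MBNL1-(CUG)12 controls. Complex of MBNL1-His with Biotin-(CUG)12, compounds 92 nM–58 uM, incubated 60 min at room temperature.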
Chronic BCR inh – chronic active BCR signaling inhibition; ABC-DLBCL IkBa-CBG/CBR reporter, luminescence ratio, 4 h; Potency, µM (doses to about 46.1 µM), most hits filed as inhibitors; 340,000 compounds, 0.05% hits; AID 493014; active = well fitted inhibition curve with a large enough effect in the signal ratio, with a control signal flat, not every such curve was filed as active; inconclusive = small, poorly fitted or top-dose-only effect, or effect the other way, or a change in a side signal; the % refers to the signal ratio
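TMD8 human ABC-DLBCL cells with doxycycline-inducible IκBα–green luciferase fusion and unfused red luciferase, in 0.5% FBS medium; compounds up to 46 uM, 4 h at 37C. Green/red luminescence ratio, filter-overlap corrected, fitted to concentration-response curves.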
MBNL1 TRFRET – confirmation of inhibitors of human MBNL1-poly(CUG) RNA binding | shares compounds with MBNL1 CUG block | TR-FRET MBNL1-His / biotin-(CUG)12 binding, 60 min | Potency, µM (highest dose often 57.6 µM), actives largely listed as inhibitors | 140 compounds, 50% hits | AID 493199
MBNL1 AlphaScrn – MBNL1-CUG RNA binding inhibition, AlphaScreen validation. shares compounds with MBNL1 CUG block. AlphaScreen MBNL1-His / biotin-(CUG)12 binding. Potency, µM (doses to about 57.7 µM), hits mostly inhibitors. 140 compounds, 30% hits. AID 493205
Menin-MLL HTRF – hit in HTRF counterscreen for MBNL1-poly(CUG) binding inhibitors; shares compounds with MBNL1 CUG block; His-Menin/biotin-MLL peptide TR-FRET counterscreen; Potency, µM (titrated, usually from 57.6 µM), most hits filed as inhibitors; 120 compounds, 20% hits; AID 651843
A number is an active result; 0 = inactive; ? = inconclusive; - = not tested or not shown; [ ] = dose if it differs, or a comment. Unless noted, calls follow the shape of the dose curve; as a rule, active = well fitted curve in the direction sought with a large enough effect; inconclusive = small, poorly fitted or top-dose-only effect, or another doubt; inactive = no such curve, though single readings can be large; an effect the other way counts as inactive or inconclusive.

SMILES	ASM inhibitor	gsp agonist	gsp antag	MBNL1 CUG block	Chronic BCR inh	MBNL1 TRFRET	MBNL1 AlphaScrn	Menin-MLL HTRF
Oc1ccc2c3c1O[C@H]1c4[nH]c5c(c4C[C@@]4(O)[C@@H](C2)N(CC2CC2)CC[C@]314)C[C@@]1(O)[C@H]2Cc3ccc(O)c4c3[C@@]1(CCN2CC1CC1)[C@H]5O4	-	-	-	-	-	16µM	11µM	-
CCn1nc(-c2ccccc2)nc2c(=O)n(C)c(=O)nc1-2	0	?	0	?	?	0.52µM	0.26µM	0
O=C1c2ccccc2C(=O)C1C(=O)C(c1ccccc1)c1ccccc1	-	-	-	-	-	?	?	0
O=C(CSc1nnc(NC(=O)c2ccccc2[N+](=O)[O-])s1)NCc1ccco1	0	0	0	0	0	-	-	-
CN1C[C@H](CNC(=O)OCc2ccccc2)C[C@@H]2c3cccc4c3c(cn4C)C[C@H]21	0	-	0	?	?	?	?	-
CN1C[C@H](CO)C[C@@H]2c3cccc4[nH]cc(c34)C[C@H]21	0	0	0	?	0	-	-	-
Clc1ccc2c(c1)C(c1ccccc1Cl)=NCc1nnc(Br)n1-2	0	0	0	25µM	?	0	0	0
Oc1ccc2c3c1O[C@H]1c4[nH]c5ccccc5c4C[C@@]4(O)[C@@H](C2)N(CC2CC2)CC[C@]314	0	-	0	-	?	-	-	-
C#CC1(O)CCC2C3CCC4=C/C(=N/OCC(=O)NCC(=O)NC(C(=O)O)C(C)C)CC[C@]4(C)C3CC[C@@]21C (stereo not given in full)	0	0	0	0	0	-	-	-
Clc1ccc2c(c1)C(c1ccccc1Cl)=NCc1nncn1-2	0	0	0	0	0	-	-	-
CCOC(=O)N1CCC(NC(=O)CCc2nc(C3=CCN(C)CC3)no2)CC1	0	0	0	10µM	0	8.2µM	3.7µM	?
O=C(CN1CCCCC1)NNC(=O)c1cccc(Br)c1	0[11.5 µM]	0	0	0	0	-	-	-
Cc1ccc(S(=O)(=O)N2[C@H](c3cccc(Cl)c3)CC(=O)[C@@H]3CN(S(=O)(=O)c4ccccc4C)[C@H](c4ccc(Cl)cc4)C[C@@H]32)cc1	-	0	-	-	-	-	-	-

Screening results deposited in PubChem by National Center for Advancing Translational Sciences (NCATS).
